{
  "source": "ChEMBL document CHEMBL3433997",
  "about": "“St. Jude Leishmania screening dataset” (2016)",
  "data": [
    {"target": "Glucose transporter (Leishmania mexicana) (UniProt O61059)", "experiment": "ST_JUDE_LEISH: Cytotoxicity at 2uM final concentration against transgenic Leishmania Mexicana promastigotes LmGT2 that are glucose transport deficient and complemented with the L. Mexicana glucose transporter 2. Activity is measured by DNA content using SYBR green in vitro", "assay_type": "functional", "units": {"inhibition": "%"}, "values": [
      {"smiles": "Cc1[nH]c(C)c(-c2ccc(OCc3ccccc3C(F)(F)F)nc2)c(=O)c1Br", "inhibition": 1.94},
      {"smiles": "CCc1c[nH]c2c(N3CCCC3=O)cc(C(=O)N[C@@H](Cc3ccccc3)[C@H](O)CNC3CCCCC3)cc12", "inhibition": 9.77},
      {"smiles": "O=C(Nc1cccc(-c2nn3ccccc3c2-c2ccnc(Nc3cccc(F)c3)n2)c1)c1c(F)ccc(F)c1F", "inhibition": 5.56},
      {"smiles": "O=C(Nc1cccc(-c2ccc(-c3nc4cc(C(F)(F)F)ccc4[nH]3)cc2)c1)c1ccoc1", "inhibition": 0.98},
      {"smiles": "O=C(Cc1ccccc1)NC(c1ccccc1)c1ccc2cccnc2c1O", "note": "(stereo not given)", "inhibition": -1.17},
      {"smiles": "O=C(CSc1nc(-c2ccccc2Cl)ns1)Nc1ccc2c(c1)OCO2", "inhibition": -1.67},
      {"smiles": "O=C(Nc1ccc(Cl)cc1)c1cccc(S(=O)(=O)NC2CCN(CC3CCCCC3)C2)c1", "note": "(stereo not given)", "inhibition": 4.13},
      {"smiles": "CC(C)(C)c1ccc(CNC(=O)COc2ccc(-c3nnc(-c4cccc([N+](=O)[O-])c4)o3)cc2[N+](=O)[O-])cc1", "inhibition": -0.93},
      {"smiles": "Cc1nn(-c2ccccc2)nc1C(=O)N(Cc1ccc(-c2ccc(CNCCc3ccc(S(C)(=O)=O)cc3)cn2)cc1)C1CC1", "inhibition": 2.91},
      {"smiles": "COc1ccc2cc(CNCCCCCCNCc3ccc4cc(OC)ccc4c3)ccc2c1", "inhibition": 103},
      {"smiles": "COc1cc2cc(C(=O)Nc3ccccc3)c(N)nc2cc1OC", "inhibition": 0.18},
      {"smiles": "CC(C)c1ccc(NC(=O)NCC2CCCN(CCCCCNC(=O)/C=C/c3ccc(Cl)c(Cl)c3)C2)cc1", "note": "(stereo not given)", "inhibition": 2.62},
      {"smiles": "N#Cc1ccc(/C=C/C(=O)NCCCCCN2CCN(C(=O)Nc3ccc(Cl)c(C(F)(F)F)c3)CC2)cc1", "inhibition": 1.97},
      {"smiles": "Cc1[nH]c(C)c(-c2ccc(CCc3ccc(F)cc3F)cc2)c(=O)c1Cl", "inhibition": -0.68},
      {"smiles": "O=C(Nc1ccc(Cl)c(Cl)c1)N1CCc2cc3nccc(N4CCN5CCC[C@H]5C4)c3cc21", "inhibition": 4.1},
      {"smiles": "CC(=O)c1c[nH]c(C(=O)Nc2ccc(-c3cn4ccccc4n3)cc2)c1", "inhibition": 10.2},
      {"smiles": "C=CCc1cc(Cc2cnc(N)nc2N)cc(CCC)c1O", "inhibition": -0.78},
      {"smiles": "CCOC(=O)NC1=NC(C)(C)N(OCc2cccc3c2ccc2ccccc23)C(NC(=O)OCC)=N1", "inhibition": 10.3},
      {"smiles": "Nc1nc(N)c2c(CCc3ccc4ccccc4c3)cccc2n1", "inhibition": -1.66},
      {"smiles": "Clc1ccc(C2CCN(CCCOc3ccc4c(c3)CCNCC4)CC2)cc1", "inhibition": 75.7},
      {"smiles": "O=C(Nc1cccc(F)c1)NC1CCN(c2ccnc3cc(Cl)ccc23)CC1", "inhibition": 1.75},
      {"smiles": "CCCC(CNCc1cccc(OC(F)(F)C(F)F)c1)CNc1cc(=O)c2ccccc2[nH]1", "note": "(stereo not given)", "inhibition": -4.05},
      {"smiles": "O=C1COC2(CN1C1CCN(Cc3ccc(O)cc3Cl)C1)c1ccccc1-c1ccccc12", "note": "(stereo not given)", "inhibition": 1.29},
      {"smiles": "CS(=O)(=O)N1CC2(CCN(CCC(NC(=O)Nc3ccccc3)c3ccc(Cl)c(Cl)c3)CC2)c2ccccc21", "note": "(stereo not given)", "inhibition": 3.05},
      {"smiles": "CCOc1c(Br)cc(Cl)cc1CNCCCNc1nc2ccccc2[nH]1", "inhibition": 3},
      {"smiles": "CN1CCN(c2ccnc3ccc(NC(=O)Nc4ccccc4Br)cc23)CC1", "inhibition": 0.11},
      {"smiles": "COc1ccc(C(=O)Nc2ccc(-c3nc4cc(C)ccc4[nH]3)cc2)cc1OC", "inhibition": 3.84},
      {"smiles": "COc1ccc(OC)c(-c2cccc(-c3cccc(NC(=O)c4ccc([N+](=O)[O-])o4)c3)n2)c1", "inhibition": 3.3},
      {"smiles": "CCCOc1ccc(C(F)(F)F)cc1NC(=O)c1nc2nc(C)cc(C)n2n1", "inhibition": 1.31},
      {"smiles": "CC1CCC2(CC1)N=C(N)N=C(N)N2OCc1cc2ccccc2c2ccccc12", "note": "(stereo not given)", "inhibition": 2.97},
      {"smiles": "COc1ccccc1-c1cccc(-c2cccc(NC(=O)c3ccc([N+](=O)[O-])o3)c2)n1", "inhibition": 9.06},
      {"smiles": "O=C(/C=C/c1ccc(Cl)c(Cl)c1)NCCCCCCN1CCCN(C(=O)Nc2ccc(Cl)c(Cl)c2)CC1", "inhibition": -2.06},
      {"smiles": "CC(C)C(NC(=O)Cc1cccc2ccccc12)C(=O)Nc1cccc(C#N)c1", "note": "(stereo not given)", "inhibition": 2.76},
      {"smiles": "O=C(Nc1ccc(Cl)c(Cl)c1)Nc1ccc(F)c([N+](=O)[O-])c1", "inhibition": -2.36},
      {"smiles": "COc1c(C2CCN(CCCCNC(=O)c3ccc(C)c(-c4ccc(C(F)(F)F)cc4)c3)CC2)ccc2c1CCCC2", "inhibition": -0.09},
      {"smiles": "O=C(NCC1CCC(C(=O)NCc2cccc3ccccc23)CC1)c1ccc(O)c(-c2ccc(Cl)c(Cl)c2)c1", "note": "(stereo not given)", "inhibition": 4.73},
      {"smiles": "CN1CCN(C(=O)CN2CCC3(CCC2=O)NC(=O)c2ccccc2O3)CC1", "note": "(stereo not given)", "inhibition": 3.13},
      {"smiles": "Cc1cc(C(=O)NCc2ccc(-c3c(C)noc3C)cc2)n(-c2ccc(Cl)cc2)n1", "inhibition": 2.6},
      {"smiles": "O=C(/C=C/c1ccc(Cl)cc1)NCCCCCN1CCCC(C(=O)Nc2ccc(F)c(Cl)c2)C1", "note": "(stereo not given)", "inhibition": 2.38},
      {"smiles": "CN1CCC(N2CCC(Oc3cccc(C(=O)NCCCC4CCCC4)c3)CC2)CC1", "inhibition": 10.3}
    ]}
  ]
}
